The values below come from PubChem BioAssay (NCI).

About 83,000 compounds went through this panel and 20% of them were active in at least one assay; those are over-represented in the sample as a whole.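 Single-dose data. Exposure time 48 hours. Values below 10 considered active.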 Active and inactive are the calls of the source.

For this assay, the system named is OVCAR-8 ovarian. Description: NCI-60 one-dose screen, 48 h (100 = growth as untreated, 0 = no growth, -100 = all killed). The following applies: 10 µM unless noted.
`N#CC1(O)CCCCC1`: the growth was 94.3% (inactive). The result for `CCCCCCCCNC(=O)C(C)C` reads 109% (inactive). In the case of `NNc1ncccn1`, the growth is 108% (inactive). Next, `COc1ccc(/C=C\C(=O)/C=C/c2ccc(OC)cc2)cc1`: 101% (inactive). As for `Cc1cc(C(=O)NN)c(C#N)c(=O)[nH]1`, the growth is 100% (inactive). The result for `CC(=O)c1ccc(C)cc1` reads 108% (inactive); that for `O=C(Nc1ccc([N+](=O)[O-])cc1)C(=O)Nc1ccc([N+](=O)[O-])cc1`, 86.4% (inactive).

Consider `NC(CSSCC(N)C(=O)O)C(=O)O` (configuration not stated), for which the growth is 2.42% (active). Next, `CC(C)C(C)(C)C(=O)C(C)(C)C(C)(C)C`: 99.1% (inactive); `C=C1C(=O)C2CCN1CC2`: 110% (inactive). `CC12CCC3c4ccc(O)cc4CCC3C1CCC2=O` (configuration not stated): the growth was 100% (inactive).

On to `CC(=O)CSc1ncnc2nc[nH]c12`, for which the growth was 99.2% (inactive). Next, `O=[N+]([O-])c1c(Cl)ncnc1Cl`: 104% (inactive). As to `CCCCCCCCCCCCCCCCCCSC(=N)N`, the growth was 86.9% (inactive). Next, `O=Cc1ccc(O)c(O)c1`: 95.8% (inactive); `O=[n+]1ccn([O-])c2ccccc21`: 121% (inactive); `Nc1ccc(F)c(Cl)c1F`: 108% (inactive). The result for `S=C(NCc1ccccc1)N1CCC(CCCC2CCN(C(=S)NCc3ccccc3)CC2)CC1` reads 96.4% (inactive).

For `Clc1ncnc2nc[nH]c12`, the growth was 102% (inactive). Next, `CC(C)Sc1ncnc2nc[nH]c12`: 107% (inactive); `NNc1ncnc2nc[nH]c12`: 16.4% (inactive); `CCOC(=O)CNC`: 91.3% (inactive). As for `C=CC1=NC(C)(C)CC(C)O1` (configuration not stated), the growth was 113% (inactive). Next, `O=C(CC(CC(=O)c1ccccc1)c1ccccn1)c1ccccc1`: 101% (inactive); `CC(=O)OC/C(C)=C\CC(C)COC(C)=O` (configuration not stated): 99.8% (inactive); `OCc1cccnc1`: 95.2% (inactive).

As to `COc1cccc(N=CNc2cccc(OC)c2)c1`, the growth was 104% (inactive). Next, `O=C(Nc1c(Cl)cc(Cl)cc1Cl)ON=C1CCCCC1`: 104% (inactive); `Cc1nc(C)c(C(=O)O)cc1C(=O)O`: 115% (inactive). Next, `C=CC(C)C(C)(C)O` (configuration not stated): 108% (inactive).

Take `CCC(/C=C\C(C)=O)CC`: the growth is 103% (inactive). Next, `O=[N+]([O-])c1ccc(-c2nc(N(CCO)CCO)c3ccccc3n2)o1`: 1.65% (active); `COC(=O)c1ccccc1C(=O)c1c(C)cc(C)cc1C`: 101% (inactive); `Cc1ccc(O)c(N)c1`: 104% (inactive). Next, `CC(=O)c1cccc(N(C)S(=O)(=O)c2ccc(C)cc2)c1`: 101% (inactive); `O=C1CSc2ccccc2N1`: 94.9% (inactive). `Cn1c(=O)c2[nH]c(CCCCC(=O)O)nc2n(C)c1=O`: the growth is 101% (inactive).
